# Assay results from PubChem BioAssay (Tox21).
# A number with no mark means an inactive call. Inconclusive results are not listed. Where a call stands in place of a potency, no number is given. Active and inactive are the calls of the source. Unless noted, the call rests on the fitted dose curve; in most records, active means well fitted curve in the direction sought with a large enough effect in the repeat runs; inconclusive means weak or mixed curves; inactive means no such curve, though single readings can be large; an effect the other way counts as inactive or inconclusive.
# Key:
# [1] = A CellTox Green Cytotoxicity Assay to monitor cytotoxicity in HepG2 cells - 8 hour (AID 1224890); further: nearly all actives have a fitted effect of over 45% in size; further: potency means the concentration at half of the fitted maximal effect
# Outline: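 First, HepG2 cells (600/well) mixed with reagent were plated; second, after 5 h at 37 C they received compounds via pintool; third, fluorescence was measured at 0 h through 40 h at 8 h intervals.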
# [2] = qHTS assay to identify small molecule antagonists of the estrogen receptor alpha (ER-alpha) signaling pathway using the BG1 cell line in the presence of 0.1 nM 17-beta-estradiol - cell viability counter screen (AID 1259241); further: nearly all actives have a fitted effect of over 40% in size
# Outline: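 Cytotoxicity counter-screen: live-cell protease activity measured by fluorescence (30 min reagent step) in the same wells. Cells were VM7Luc4E2 with endogenous ER-alpha and ERE-driven luciferase, treated 22 hr at 37C alongside 0.1 nM 17beta-estradiol final.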
# [3] = qHTS assay to identify small molecule antagonists of the androgen receptor (AR) signaling pathway using the MDA cell line in the presence of 0.5 nM R1881 - cell viability counter screen (AID 1259242); further: nearly all actives have a fitted effect of over 45% in size
# Outline: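 qHTS format. MDA-kb2 (MMTV-luc, AR/GR responsive) + cpd + 0.5 nM R1881 final, 16 hr 37C/0% CO2 → CellTiter-Fluor 30 min → fluorescence intensity.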
# [4] = molecular target: Estrogen receptor (Homo sapiens) (UniProt P03372); assay: qHTS assay to identify small molecule antagonists of the estrogen receptor alpha (ER-alpha) signaling pathway using the BG1 cell line in the presence of 0.1 nM 17-beta-estradiol (AID 1259244); further: nearly all actives have a fitted effect of over 50% in size
# Outline: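 Reporter is a stably transfected luciferase under four estrogen responsive elements in VM7Luc4E2 cells expressing native full-length ER-alpha; inhibition of 0.1 nM (final) 17beta-estradiol-driven signal over 22 h is read by luminescence.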
# [5] = qHTS assay to identify small molecule HDAC inhibitors (AID 1259364); further: potency means the concentration at half of the fitted maximal effect;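 further: wild-type HCT-116 cells with endogenous class I/II HDAC activity; nearly all actives have a fitted effect of over 45% in size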; on activity change, negative = inhibition: top concentration of the series differs between compounds
# Outline: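 Quantitative high-throughput format: overnight-seeded HCT-116 cells got compounds for 2 hr at 37C; HDAC-Glo I/II reagent added, 30 min RT, luminescence measured.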
# [6] = qHTS assay to identify small molecule HDAC inhibitors - cell viability counter screen (AID 1259365); further: series mostly up to about 92 µM; nearly all actives have a fitted effect of over 50% in size
# Outline: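 CellTiter-Glo luminescence (30 min, room temperature) reported viability after a 2 h compound exposure at 37 C. Cells: wild-type HCT-116, 1,500 per well, seeded the night before.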
# [7] = qHTS assay to identify small molecule antagonists of the sonic hedgehog signaling (Shh) pathway - cell viability counter screen (AID 1259367); further: nearly all actives have a fitted effect of over 55% in size
# Outline: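 Cytotoxicity was assessed in parallel with Shh reporter activity by measuring live-cell protease fluorescence (CellTiter-Fluor) in NIH/3T3 cells stably carrying Gli1-Luc, treated with compound under conditioned medium stimulation for 23 hr plus 1 hr reagent incubation.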
# [8] = qHTS assay to identify small molecule agonists of the sonic hedgehog signaling (Shh) pathway - cell viability counter screen (AID 1259366); further: nearly all actives have a fitted effect of over 50% in size
# Outline: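 Cytotoxicity counter screen: CellTiter-Fluor reagent added after 23 h compound exposure, then 1 h at 37C and fluorescence read. Cells were 3T3 Gli1-Luc, seeded 2,000 per well and dosed 4 h post-plating.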
# [9] = qHTS assay to identify small molecule phospholipidosis (PLD) inducers (AID 1259344; active means well fitted curve in the direction sought with a large enough effect; an effect the other way counts as inactive or inconclusive)
# Outline: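 Cells (HepG2, 900 per well) attach for 4 h, receive LipidTOX Red and compound together, incubate 24 h at 37 C, are fixed 30 min with paraformaldehyde/Hoechst, then imaged at one site per well.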
# Sequence of Estrogen receptor (Homo sapiens) (P03372 whole entry, looked up): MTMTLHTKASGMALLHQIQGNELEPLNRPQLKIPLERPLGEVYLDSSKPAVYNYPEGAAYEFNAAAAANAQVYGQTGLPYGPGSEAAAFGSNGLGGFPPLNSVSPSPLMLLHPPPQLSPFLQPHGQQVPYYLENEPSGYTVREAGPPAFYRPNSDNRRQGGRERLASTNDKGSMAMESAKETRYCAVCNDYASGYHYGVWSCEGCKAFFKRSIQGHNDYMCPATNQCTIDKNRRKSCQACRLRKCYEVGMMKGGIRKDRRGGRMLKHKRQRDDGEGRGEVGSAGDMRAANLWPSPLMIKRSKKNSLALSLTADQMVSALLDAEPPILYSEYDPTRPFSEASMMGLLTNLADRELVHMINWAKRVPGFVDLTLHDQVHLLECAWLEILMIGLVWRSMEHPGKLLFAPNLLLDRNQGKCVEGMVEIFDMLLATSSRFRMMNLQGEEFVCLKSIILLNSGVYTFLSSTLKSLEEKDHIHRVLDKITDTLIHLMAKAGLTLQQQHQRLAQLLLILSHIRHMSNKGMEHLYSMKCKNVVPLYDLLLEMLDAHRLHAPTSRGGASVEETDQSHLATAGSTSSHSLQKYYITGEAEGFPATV
compound,measurement,setting,value
CC(C)(C)OC(=O)N1C[C@@H](F)C[C@H]1C(=O)O,Potency,[1],inactive
same,outcome,[2],inactive
same,outcome,[3],inactive
same,outcome,[4],inactive
same,Potency,[5],inactive
same,outcome,[6],inactive
same,outcome,[7],inactive
CCCCNc1ccccc1,Potency,[1],inactive
same,outcome,[2],inactive
same,outcome,[3],inactive
same,outcome,[4],inactive
same,Potency,[5],inactive
same,outcome,[6],inactive
same,Potency,[8],inactive
same,outcome,[7],inactive
C=C(C)C(=O)OCCCCCCCCCCCCCCCCCC,cytotoxicity increase,[1],0.0012% [at 15.8 µM]
same,"activity change, negative = cytotoxicity",[2],10.5% [at 19 µM]
same,"viability change, negative = cytotoxic",[3],1.71% [at 19 µM]
same,"activity change, negative = inhibition",[4],9.23% [at 19 µM]
same,"activity change, negative = inhibition",[5],1.5% [at 19 µM]
same,"activity change, negative = cytotoxicity",[6],3.83% [at 19 µM]
same,"viability change, negative = cytotoxic",[8],-3.3% [at 19 µM]
same,"viability change, negative = cytotoxic",[7],-2.33% [at 19 µM]
Cc1ccccc1Br,Potency,[1],inactive
same,outcome,[2],inactive
same,outcome,[3],inactive
same,Potency,[5],inactive
same,Potency,[8],inactive
same,outcome,[7],inactive
Cn1cnc2c(=O)[nH]c(N)nc21,Potency,[1],inactive
same,outcome,[2],inactive
same,outcome,[3],inactive
same,Potency,[5],inactive
same,outcome,[6],inactive
same,Potency,[8],inactive
same,outcome,[7],inactive
COc1cccc(OC)c1,Potency,[1],inactive
same,outcome,[2],inactive
same,outcome,[3],inactive
same,outcome,[6],inactive
same,Potency,[8],inactive
same,outcome,[7],inactive
N#CCc1ccccc1[N+](=O)[O-],Potency,[1],inactive
same,outcome,[2],inactive
same,outcome,[3],inactive
same,Potency,[8],inactive
same,outcome,[7],inactive
C=CC(=O)OCCCCCC,Potency,[1],inactive
same,outcome,[2],inactive
same,outcome,[3],inactive
same,outcome,[6],inactive
same,Potency,[8],inactive
same,outcome,[7],inactive
N[C@@H](CS)C(=O)O,Potency,[1],inactive
same,outcome,[2],inactive
same,outcome,[3],inactive
same,Potency,[5],inactive
same,outcome,[6],inactive
same,outcome,[7],inactive
CC(C=O)Cc1ccc(C(C)C)cc1 (stereo not drawn),Potency,[1],inactive
same,outcome,[2],inactive
same,outcome,[3],inactive
same,outcome,[6],inactive
same,Potency,[8],inactive
same,outcome,[7],inactive
Nc1cc(C(Cl)=C(Cl)Cl)c(S(N)(=O)=O)cc1S(N)(=O)=O,Potency,[1],inactive
same,outcome,[2],inactive
same,outcome,[4],inactive
same,Potency,[9],inactive
same,Potency,[5],inactive
same,outcome,[6],inactive
same,Potency,[8],inactive
same,outcome,[7],inactive
COc1ccc(NC(C)=O)cc1,Potency,[1],inactive
same,outcome,[2],inactive
same,outcome,[3],inactive
same,Potency,[5],inactive
same,outcome,[6],inactive
same,outcome,[7],inactive
C1CCCCCCCCCCC1,cytotoxicity increase,[1],-1.99% [at 15.8 µM]
same,"activity change, negative = cytotoxicity",[2],-5.47% [at 19 µM]
same,"activity change, negative = inhibition",[4],-1.81% [at 19 µM]
same,"activity change, negative = inhibition",[5],3.38% [at 19 µM]
same,"activity change, negative = cytotoxicity",[6],-1.94% [at 19 µM]
same,"viability change, negative = cytotoxic",[8],0.953% [at 19 µM]
same,"viability change, negative = cytotoxic",[7],-0.0913% [at 19 µM]
CO[Si](OC)(OC)OC,Potency,[1],inactive
same,outcome,[2],inactive
same,outcome,[3],inactive
same,outcome,[6],inactive
same,outcome,[7],inactive
CCCCCCOC(=O)c1ccccc1O,Potency,[1],inactive
same,outcome,[2],inactive
same,outcome,[4],inactive
same,Potency,[5],inactive
same,outcome,[6],inactive
same,Potency,[8],inactive
same,outcome,[7],inactive
CCCC(C)CO (stereo not drawn),Potency,[1],inactive
same,outcome,[2],inactive
same,outcome,[3],inactive
same,Potency,[5],inactive
same,Potency,[8],inactive
same,outcome,[7],inactive
CC(O)CN(CCCN(C)C)CCCN(C)C (stereo not drawn),Potency,[1],inactive
same,outcome,[2],inactive
same,outcome,[3],inactive
same,Potency,[5],inactive
same,outcome,[6],inactive
same,outcome,[7],inactive
CCCCCCCCCCCCI,Potency,[1],inactive
same,outcome,[2],inactive
same,outcome,[3],inactive
same,Potency,[5],inactive
same,outcome,[6],inactive
same,Potency,[8],inactive
same,outcome,[7],inactive
Nc1[nH]c(=O)ncc1F,Potency,[1],inactive
same,outcome,[2],inactive
same,outcome,[4],inactive
same,Potency,[9],inactive
same,Potency,[5],inactive
same,outcome,[6],inactive
same,Potency,[8],inactive
same,outcome,[7],inactive
CC1=CC(=O)CCC1,Potency,[1],inactive
same,outcome,[2],inactive
same,outcome,[3],inactive
same,Potency,[5],inactive
same,Potency,[8],inactive
same,outcome,[7],inactive
Cn1ccc2cc3c(cc21)CCN3C(=O)Nc1cccnc1,cytotoxicity increase,[1],-6.36% [at 15.8 µM]
same,"activity change, negative = cytotoxicity",[2],-4.26% [at 19 µM]
same,"activity change, negative = inhibition",[4],76.4% [at 19 µM]
same,Potency,[9],inactive
same,Potency,[5],11.6 µM (active)
same,"activity change, negative = cytotoxicity",[6],-0.0806% [at 19 µM]
same,"viability change, negative = cytotoxic",[8],4.12% [at 19 µM]
same,"viability change, negative = cytotoxic",[7],4.69% [at 19 µM]
Nc1ccn(C2CO[C@H](CO)O2)c(=O)n1 (stereo partly drawn),Potency,[1],19 µM (active)
same,outcome,[2],inactive
same,outcome,[4],inactive
same,PLD induction,[9],4.48% [at 7.66 µM]
same,Potency,[5],inactive
same,outcome,[6],inactive
same,Potency,[8],inactive
same,outcome,[7],inactive
C=C(C)C(=O)NCCCN(C)C,Potency,[1],inactive
same,outcome,[2],inactive
same,outcome,[3],inactive
same,Potency,[5],inactive
same,outcome,[6],inactive
same,Potency,[8],inactive
same,outcome,[7],inactive
CC(C)c1cccc(O)c1,Potency,[1],inactive
same,outcome,[2],inactive
same,outcome,[4],inactive
same,Potency,[5],inactive
same,outcome,[6],inactive
same,Potency,[8],inactive
same,outcome,[7],inactive
C#CC(O)C(CC)CCCC (stereo not drawn),Potency,[1],inactive
same,outcome,[2],inactive
same,outcome,[3],inactive
same,Potency,[5],inactive
same,outcome,[6],inactive
same,Potency,[8],inactive
same,outcome,[7],inactive
OCCCCCCO,Potency,[1],inactive
same,outcome,[2],inactive
same,outcome,[3],inactive
same,Potency,[5],inactive
same,Potency,[8],inactive
same,outcome,[7],inactive
CCC(C)OC(=O)N1CCCCC1CCO (stereo not drawn),Potency,[1],inactive
same,outcome,[2],inactive
same,outcome,[3],inactive
same,outcome,[6],inactive
same,outcome,[7],inactive
CSc1nc(NC2CC2)nc(NC(C)(C)C)n1,Potency,[1],inactive
same,outcome,[2],inactive
same,outcome,[3],inactive
same,Potency,[5],inactive
same,Potency,[8],inactive
CCC(=O)c1cccc(Cl)c1,Potency,[1],inactive
same,outcome,[2],inactive
same,outcome,[3],inactive
same,Potency,[5],inactive
same,outcome,[6],inactive
same,Potency,[8],inactive
same,outcome,[7],inactive
O=C(O)/C=C/c1ccc(/C=C/C(=O)O)cc1,Potency,[1],inactive
same,outcome,[2],inactive
same,outcome,[3],inactive
same,Potency,[5],1.34 µM (active)
same,outcome,[6],inactive
same,Potency,[8],inactive
same,outcome,[7],inactive
